Among the data in PubChem BioAssay AID2111 (National Center for Advancing Translational Sciences (NCATS), 2009) are Potency values, retold here.

SMILES strings stand for the structures. Where “and” joins values, the source holds several entries; their conditions need not be identical. Equal values may be shown once. Calls of active or inactive are those of the source. A call without a number means that no potency is given here. Calls follow the shape of the dose curve; as a rule, active = well fitted curve in either direction with a large enough effect; inconclusive = small, poorly fitted or top-dose-only effect; inactive = no such curve, though single readings can be large or run the other way.

The assay addresses Lysosomal alpha-glucosidase (Homo sapiens) (UniProt P10253). The assay is described as follows: Confirmation of Inhibitors and Activators of Human alpha-Glucosidase From Spleen Homogenate Using an Alternate Red Fluorescent Susbtrate. The settings on record: resorufin-glucoside fluorescence; series mostly up to 62.8 µM. From the text:
NIH Chemical Genomics Center [NCGC] NIH Molecular Libraries Probe Production centers Network [MLPCN] MLPCN Grant: 1R03MH084841-01 Assay Submitter (PI): Wei Zheng NCGC Assay Overview: Alpha-glucosidase is responsible for hydrolysis of terminal, non-reducing 1,4-linked alpha-D-glucose residues with release of alpha-D-glucose. It is a lysosomal hydrolase that is required for the degradation of a small percentage (1-3%) of cellular glycogen in human. Deficiency of this enzyme results in glycogen-storage disease type II (GSDII), also referred to as Pompe disease, an autosomal recessive disorder. Structurally normal glycogen is accumulated in lysosomes and cytoplasm in affected patients, primarily in muscle tissues. Excessive glycogen storage within lysosomes may interrupt normal functioning of other organelles and leads to cellular injury. In turn, this leads to enlargement and dysfunction of the entire organ involved (eg, cardiomyopathy and muscle weakness). It has reported that the improper folding and trafficking of alpha-glucosidase resultinged from the genetic mutations may account for a significant number of Pomrope patients. […] We optimized this alpha-glucosidase assay in 1536-well plate format for identifying the novel small molecule inhibitors with the structures other than the sugar analogs in order to develop the new pharmacological chaperones. In particular, this assay is directed towards discovering compounds active in a more natural setting, tissue homogenate, that may have been missed by screens of the purified enzyme under more stringent conditions. This assay attempted to confirm hits from the primary screening using an alternate fluor than the primary screen used.
NCGC Assay Protocol Summary: This is a fluorogenic enzyme assay with Resorufin-alpha-D-glucopyranoside as the substrate and human spleen homogenate containing alpha-glucosidase as the enzyme preparation. Upon hydrolysis of this fluorogenic substrate, the resulting product, resorufin (which excites at 573 nm and emits at 610 nm) can be detected by a fluorescence plate reader. Data were normalized to the controls for basal activity (without enzyme) and 100% activity (with enzyme). The AC50 values were determined from concentration-response data modeled with the standard Hill equation. Assay buffer: 50 mM citric acid (titrated with potassium phosphate to pH 5.0), 0.01% Tween-20 (pH 5.0 is an optimal condition for this enzyme assay) 1536-well assay protocol for the alpha-glucosidase from human spleen homogenate: (1) Add 2 ul/well spleen homogenate (1 ug) (2) Add 23 nL compounds in DMSO solution. The final titration was 0.5 nM to 58 uM. (3) Add 2 ul of substrate (1 mM final) (4) Incubate at 37 C for 40 min (5) Add 2 ul stop solution (1M NaOH and 1M Glycine mixture, pH 10) (6) Detect the assay plate in a ViewLux plate reader (PerkinElmer) with […]. Keywords: Alpha-glucosidase, Pompe Disease, pharmacological chaperone, chaperone therapy, high throughput screening, alpha-glucosidase inhibitor, MLSMR, MLSCN, NIH Roadmap, qHTS and NCGC
As to `COc1ccc(CCn2c3c(c(=O)[nH]c2=S)CN(C(C)C)CN3)cc1OC`, the Potency is 12.6 µM (active).
For the compound `O=c1[nH]cc(C#Cc2ccccc2)c2ncncc12`, the Potency entry was “inactive”.
With `CCCN1CNc2c(c(=O)[nH]c(=S)n2CCc2ccc(Cl)cc2)C1`, the Potency was 11.2 µM (active).
The same measure for `COc1ccc(C#Cc2c[nH]c(=O)c3cncnc23)cc1OC`: “inactive”; for `CCCN1CNc2c(c(=O)[nH]c(=S)n2CCc2ccc(OC)c(OC)c2)C1`: 8.91 µM (active).
The same measure for `CC(=O)c1ccc(N2CCN(S(=O)(=O)c3ccc(N4CCCC4=O)cc3)CC2)cc1`: “inactive”; for `CC(=O)N1CCN(c2ccc(NS(=O)(=O)c3ccc4c(c3)CC(=O)N4)cc2)CC1`: “inactive”; for `COc1ccc(CCc2c[nH]c(=O)c3cncnc23)cc1OC`: “inactive”.
To `CCCN1CNc2c(c(=O)[nH]c(=S)n2CCc2cc(C)ccc2C)C1` belongs 8.91 µM (active); to `CCCN1CNc2c(c(=O)[nH]c(=S)n2CCc2ccc(C)cc2C)C1`, 11.2 µM (active).
Consider `CCCN1CNc2c(c(=O)[nH]c(=S)n2CCc2ccsc2)C1`, for which the Potency was 28.2 µM (active).
For the compound `O=C1Cc2cc(S(=O)(=O)N3CCN(c4ccc(O)cc4)CC3)ccc2N1`, the Potency is 11.9 µM [inhibitor] (active).
With `COc1ccc(CCn2c(=S)[nH]c(=O)c3nccnc32)cc1OC`, the Potency entry was “inactive”.
Regarding `CC(=O)c1ccc(N2CCN(C(=O)c3ccc4c(c3)CC(=O)N4)CC2)cc1`, the Potency entry is “inactive”.
For the compound `CCCN1CNc2c(c(=O)[nH]c(=S)n2CCC(C)C)C1`, the Potency result was “inactive”.
For `O=C1Cc2cc(S(=O)(=O)N3CCN(c4ccc(Br)cc4)CC3)ccc2N1`, the Potency entry was “inactive”.
Take `O=c1[nH]cc(CCc2ccccc2)c2ncncc12`: the Potency result is “inactive”.
For the compound `CCCN1CNc2c(c(=O)[nH]c(=S)n2CCC)C1`, the Potency entry is “inactive”.
To `CC(=O)c1ccc(N2CCN(S(=O)(=O)c3ccc4c(c3)CCCN4C(C)=O)CC2)cc1` belongs “inactive”.
To `O=C1Cc2cc(S(=O)(=O)N3CCN(c4ccc(Cl)cc4)CC3)ccc2N1` belongs “inactive”; to `CC(=O)c1ccc(N2CCN(S(=O)(=O)c3ccc4c(c3)C(=O)OC4)CC2)cc1`, “inactive”; to `CCCN1CNc2c(c(=O)[nH]c(=S)n2CCc2cccc(OC)c2OC)C1`, 15.8 µM (active).
For `CCCN1CNc2c(c(=O)[nH]c(=S)n2CCc2cc(OC)cc(OC)c2)C1`, the Potency is 7.94 µM (active).
Consider `Clc1ncc(C#Cc2ccccc2)c2ncncc12`, for which the Potency result was “inactive”.
To `CC(=O)c1ccc(N2CCN(S(=O)(=O)c3ccc4c(c3)C(Cl)(Cl)C(=O)N4)CC2)cc1` belongs 20.6 µM [inhibitor] (active) and 32.6 µM [inhibitor] (active).
The same measure for `c1csc(-c2nc(NCC3CCCO3)c3ccccc3n2)c1` (stereo not given): “inactive”; for `COc1ccc(CCn2c3c(c(=O)[nH]c2=S)CN(CC(C)C)CN3)cc1OC`: 6.31 µM (active); for `CCCN1CNc2c(c(=O)[nH]c(=S)n2CCCc2ccccc2)C1`: 35.5 µM (active).
As to `CC(=O)c1ccc(N2CCN(C(=O)c3ccc4c(c3)CCC(=O)N4)CC2)cc1`, the Potency result was “inactive”.
`CC(=O)c1ccc(N2CCN(S(=O)(=O)c3cc4c(cc3Cl)NC(=O)C4)CC2)cc1`: the Potency is 4.61 µM [inhibitor] (active) and 3.66 µM [inhibitor] (active).
For `CCCN1CNc2c(c(=O)[nH]c(=S)n2CCc2cccc(OC)c2)C1`, the Potency is 10 µM (active).
Take `COc1ccc(C#Cc2cnc(Cl)c3cncnc23)cc1OC`: the Potency entry was “inactive”.
On to `O=C1Cc2cc(S(=O)(=O)N3CCN(c4ccc(F)cc4)CC3)ccc2N1`, for which the Potency is 59.5 µM [inhibitor] (active).
Regarding `CC(=O)c1ccc(N2CCN(S(=O)(=O)c3ccc4[nH]c(=O)[nH]c4c3)CC2)cc1`, the Potency result was “inactive”.
Consider `CCCN1CNc2c(c(=O)[nH]c(=S)n2CCc2cc(Cl)cc(Cl)c2)C1`, for which the Potency is 12.6 µM (active).
As to `CC(=O)c1ccc(N2CCN(S(=O)(=O)c3ccc4c(c3)CC(C)N4C(C)=O)CC2)cc1` (stereo not given), the Potency result was “inactive”.
As for `CCCN1CNc2c(c(=O)[nH]c(=S)n2CCc2ccccc2C)C1`, the Potency is 12.6 µM (active).
To `CCCN1CNc2c(c(=O)[nH]c(=S)n2CCc2cccc(C)c2C)C1` belongs 3.98 µM (active); to `CCCN1CNc2c(c(=O)[nH]c(=S)n2CCc2ccc(OC)cc2)C1`, 25.1 µM (active).
For the compound `CCCN1CNc2c(c(=O)[nH]c(=S)n2CCc2cccc(Cl)c2)C1`, the Potency is 15.8 µM (active).
